Tb PYK inh – inhibitors of Trypanosoma brucei pyruvate kinase | Q57TT1 | TbPYK enzyme, Kinase-Glo Plus ATP luminescence, 45 min | Potency, µM (series often up to 76.8 µM), for the others: at the top dose activity, negative = inhibition, hits mostly inhibitors | 410,000 tested, 0.12% active | AID 624173; further: potency means the concentration at half of the fitted maximal effect; on the % scale 0 is the no-effect control and ±100 the full control effect; nearly all actives have a fitted effect of over 50% in size
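ADP (130 uM final) triggers the TbPYK reaction after compound addition; incubation is 45 min at room temperature. Kinase-Glo Plus is then added and luminescence imaged. Normalized data are fitted to concentration-effect curves.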
CHX counter – affects cycloheximide protein synthesis inhibition readout, counter-screen; cell reporter, cycloheximide protein synthesis inhibition counterscreen; max response, %; 300,000 tested, 12% active; AID 2314; in the data active means max response mostly above about 13%, no sharp cut-off; inactive means mostly below about 14%; further: read at 38.3 µM for the half of the compounds with a filed dose; 0% is about no effect
Shiga toxin inh – Shiga toxin inhibition; Vero cells, Shiga toxin protein synthesis inhibition reporter; inhibition, % at 38.7 µM; 290,000 tested, 9.2% active; AID 2315; in the data active means inhibition mostly above about 28%, no sharp cut-off; inactive means mostly below about 43%; further: 0% is about no effect
Sm TGR inh – inhibitors of Schistosoma mansoni thioredoxin glutathione reductase | Q962Y6 | Potency, µM (series often up to 114 µM), for inactives: at the highest dose activity change, negative = inhibition, hits mostly inhibitors | purified TGR, DTNB reduction, TNB absorbance 405 nm | 360,000 tested, 3% active; further: potency means the concentration at half of the fitted maximal effect; on the % scale 0 is the no-effect control and ±100 the full control effect; nearly all actives have a fitted effect of over 60% in size
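TGR 20 nM + NADPH 100 uM (dispensed conc.), cpd preinc 15 min RT; start with NADPH (500 uM addition) then DTNB (15 mM addition). Kinetic TNB absorbance, 405 nm filter. Four-parameter Hill fit across titration.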
LmPK inhibitor – blocks Leishmania mexicana pyruvate kinase activity; Q27686; purified LmPK, Kinase-Glo ATP luminescence, 1 h; Potency, µM (highest dose often 57.5 µM), without a hit: at the highest dose activity change, negative = inhibition, most hits filed as inhibitors; 290,000 tested, 0.37% active; AID 1721; further: potency means the concentration at half of the fitted maximal effect; on the % scale 0 is the no-effect control and ±100 the full control effect
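0.1 nM LmPK, 0.5 mM PEP, 0.1 mM ADP; 50 mM imidazole pH 7.2, 7 mM MgCl2, 50 mM KCl; 1 h RT. Kinase-Glo luminescence readout, normalized to no-enzyme (full inhibition) and uninhibited wells.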
FBPA Giardia inh – blocks Giardia fructose-bisphosphate aldolase activity; A8B2U2; purified Giardia FBPA; Potency, µM (highest dose often 59.6 µM), inactives show top-dose activity, negative = inhibition, usual class: inhibitors; 290,000 tested, 0.71% active; AID 2451; further: potency means the concentration at half of the fitted maximal effect; on the % scale 0 is the no-effect control and ±100 the full control effect; nearly all actives have a fitted effect of over 55% in size
Target sequence (A8B2U2 whole entry, looked up): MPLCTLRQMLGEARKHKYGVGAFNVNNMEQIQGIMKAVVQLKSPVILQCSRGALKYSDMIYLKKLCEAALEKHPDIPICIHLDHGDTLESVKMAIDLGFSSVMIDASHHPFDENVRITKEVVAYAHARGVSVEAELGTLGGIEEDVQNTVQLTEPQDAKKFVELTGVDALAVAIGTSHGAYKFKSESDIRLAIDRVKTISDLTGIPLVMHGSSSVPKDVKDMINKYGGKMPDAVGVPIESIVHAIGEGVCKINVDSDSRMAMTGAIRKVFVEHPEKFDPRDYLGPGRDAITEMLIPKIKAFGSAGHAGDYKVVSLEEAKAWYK
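Giardia FBPA (40 nM reagent) was preincubated 10 min at RT with compound (up to 57.5 uM final), then substrate plus GAPDH/TPI/NAD/arsenate coupling system with diaphorase/resazurin was added; resorufin fluorescence (525/598 nm) was read after 20 min.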
Starred values were filed as active, the others as inactive; ? = inconclusive; / = not tested or not shown; + = active, no number. Many of the other results were omitted from the sample, so hits are more common in it than they were. Unless noted, the call rests on the fitted dose curve; in most records, active means well fitted curve in the direction sought with a large enough effect; inconclusive means small, poorly fitted or top-dose-only effect, or another doubt; inactive means no such curve, though single readings can be large; an effect the other way counts as inactive or inconclusive.

SMILES	Tb PYK inh	CHX counter	Shiga toxin inh	Sm TGR inh	LmPK inhibitor	FBPA Giardia inh
OCCCN=c1cc(-c2ccccc2)oc2ccc(Cl)cc12	4%	35*	97*	-16%	2%	5%
Cc1cnc(NC(=O)Cc2ccc(C)c(C)c2)s1	-4%	20*	47*	-14%	-4%	-11%
CN1CCN(c2ccc(NC(=O)c3ccc(Cl)cc3Cl)cc2)CC1	5%	15*	/	0%	6%	6%
COc1ccc(C(=O)OCC#CCSc2nnc(-c3cccc4ccccc34)o2)cc1	1%	/	/	-22%	/	/
O=C(OCc1cn([C@H]2CN(CC3CCCCC3)[C@@H](c3ccccc3)C[C@@H]2O)nn1)c1ccccc1	-10%	/	/	/	/	/
Cc1ccc(NC(=O)CCn2cccc2)cc1F	7%	10	-2	?	5%	2%
Cc1ccc(-n2ncc(C(=O)NCCCN3CCN(c4cccc(Cl)c4)CC3)c2-n2cccc2)cc1	-4%	/	/	8%	/	/
COc1ccc(N(C(=O)c2ccco2)S(=O)(=O)c2cccs2)cc1	-9%	1	-2	?	2%	14%
CCn1c(SCC(=O)c2cccs2)nnc1-c1cccs1	-8%	27*	31	0%	1%	-16%
Cc1ccc(CNC(=O)CN2C(=O)NC(C)(c3ccc(Cl)cc3)C2=O)cc1 (configuration not stated)	-19%	-1	-2	-9%	0%	5%
COc1ccc(-n2ncc3c(NCc4cccs4)ncnc32)cc1	-10%	38*	145*	5%	-2%	-27%
CCCCSc1nc2c(cnn2-c2ccccc2)c(=O)n1N	5%	42*	94*	/	-16%	-7%
CCOC(=O)C1=C(O)/C(=C\c2sccc2C)N=C1C	-3%	2	33	0%	0%	-7%
Cc1ccc2nc(-c3ccc(NS(=O)(=O)c4ccc(F)cc4)cc3)sc2c1	-5%	52*	159*	-3%	1%	-5%
COc1ccc(N2Cc3ccccc3/C2=N\C(=O)Nc2ccccc2)cc1	2%	23*	57	4%	3%	-5%
COc1ccccc1-c1nnc(SCC(=O)O)n1-c1ccccc1	-15%	-2	2	/	-1%	2%
Clc1ccc(Sc2cnc3ccccc3n2)cc1	-1%	38*	85*	15%	-1%	5%
O=C(CCCN1C(=O)S/C(=C\C=C\c2ccccc2)C1=O)Nc1ccc(C(=O)O)cc1	-6%	1	14	?	-3%	-2%
O=C(O)c1cnc(-c2ccccc2)nc1Sc1ccccc1Cl	1%	1	-5	13%	8%	23%
Cc1cc(C(=O)CN2C(=O)NC(c3ccccc3)(c3ccccc3)C2=O)c(C)n1Cc1ccco1	3%	7	51	-17%	1%	-10%
N#Cc1ccccc1NC(=O)c1cc(=O)c2ccccc2o1	6%	19	59*	-3%	-2%	4%
CC(=O)c1ccc(-n2c(CCC(=O)O)ccc2-c2ccc(Cl)cc2)cc1	11%	5	-2	0%	7%	11%
Cc1occc1C(=O)NCCc1ccc(Cl)cc1	-2%	15	6	22µM*	-4%	-1%
Cc1ccc(C2=NC3(CCCCC3)NC2=S)cc1	4%	7	-8	4%	2%	3%
COc1ccc(NC(=O)CNC(=O)Cc2ccccc2)cc1	-2%	8	18	7%	6%	-2%
SMILES	Tb PYK inh	CHX counter	Shiga toxin inh	Sm TGR inh	LmPK inhibitor	FBPA Giardia inh
CN(C)c1ccc(/C=C2\CCC/C(=C\c3ccccc3)C2=O)cc1	-6%	16	22	-26%	-3%	-7%
CC/C(=N\Nc1cccc2ccccc12)c1c(O)[nH]c(=O)[nH]c1=O	-2%	-1	12	79µM*	1%	?
O=C(O)c1cccc(NC(=S)NC(=O)c2cccc(OCc3ccccc3)c2)c1	1%	14*	39*	25µM*	-1%	-11%
CCOC(=O)C1CCN(Cc2cc(C(C)(C)C)c(O)c(C(C)(C)C)c2)CC1	1%	6	-5	11µM*	2%	-22%
COc1cccc(OC)c1NC(=O)Cn1nc(-c2ccc3c(c2)OCCO3)ccc1=O	-3%	-5	27	0%	-3%	-1%
O=C(COc1ccc(-c2nnco2)cc1)Nc1c(F)cccc1F	2%	/	/	-7%	/	/
COc1cccc(-c2cn3nc4c(nc3n2)CCCC4)c1	?	16*	27	?	11µM*	?
CCCn1c(N)c(N(CCOC)C(=O)CCC2CCCCC2)c(=O)[nH]c1=O	1%	/	/	-4%	/	/
CSc1ncc(Cl)c(C(=O)Nc2ccc(NC(C)=O)cc2)n1	-2%	1	-8	0%	-2%	3%
O=C(NCCc1ccccc1)c1cc(-c2ccccc2)nc2n[nH]c(-c3ccccc3)c12	-10%	/	/	12%	/	/
O=C(Nc1ccccc1)c1cc2ccccc2o1	-6%	26	45*	1%	14µM*	-22%
O=C(O)/C=C/C(=O)Nc1ccccc1C(=O)Nc1ccccc1	?	20	33	35µM*	-2%	12%
C/C(Cn1cnc([N+](=O)[O-])n1)=N\NC(=O)c1cccnc1	-1%	14*	25	-7%	3%	-6%
COC(=O)c1ccc(N=NN2CCOCC2)cc1	3%	41*	34*	0%	-10%	1%
CC1Oc2ccccc2C=C1/C=N/Nc1ccc(C(=O)O)cc1 (configuration not stated)	-18%	33*	70*	-16%	-2%	5%
C=CCOC(=O)Cn1cnc2c(sc3nc(C)cc(C)c32)c1=O	-12%	46*	72*	-2%	-2%	-2%
O=C(COc1ccccc1F)N1CCCc2ccccc21	-10%	22*	/	0%	1%	-16%
Cc1ccc(S(=O)(=O)NCc2nc3cccnc3n2Cc2ccccc2Cl)c(C)c1	-5%	/	/	9%	/	/
COc1cc(C(=O)NC(CCSC)C(=O)OCC(=O)C(C)(C)C)cc(OC)c1OC (configuration not stated)	4%	30	53*	12%	0%	2%

Compound activity as filed in PubChem BioAssay.
